Pf Dd2 inh: blocks growth of Plasmodium falciparum Dd2 parasites | activity change, % at 10 µM | AID 1159554 | 94,000 compounds, 2.3% hits | P. falciparum Dd2 growth, SYBR Green, 72 h; active compounds read low; in the data active = activity change below about -80%
T cruzi growth: T. cruzi proliferation inhibition; 77,000 compounds, 5.9% hits; T. cruzi beta-gal in NIH3T3, GalScreen luminescence, 90 h; AID 624255; inhibition, % at 8.34 µM;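 active = mean inhibition above about 93%, with at least 55% of replicates each passing it, limit read from the data, passing the limit was not always enough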
C diff growth: blocks growth of Clostridium difficile. Clostridium difficile clinical isolate growth, OD600, 24 h; active compounds read low. growth activity, negative = inhibition, % at 16 µg/mL (by protocol). 86,000 compounds, 0.25% hits. AID 1259249;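 active = mean growth activity at or below -80% and every replicate also at or below -80%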;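 note: 0% = DMSO wells and -100% = levofloxacin 16 µg/mL wells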
An asterisk follows results filed as active; ! = repeats disagree. Shown are actives, neighbours in structure and some others; about 6.7% of the full set was active somewhere.

O=C(NCc1ccccc1)[C@H]1N[C@H]2c3cccc(=O)n3C[C@H]2[C@@H]1CO was read as T cruzi growth -13.1 and C diff growth 2.2.
`COc1ccccc1C#Cc1ccc2c(c1)[C@H]1[C@H](CCN1C(=O)c1ccc(F)cc1)[C@H](CO)N2` gave Pf Dd2 inh 12.2, T cruzi growth 90.9 and C diff growth -96.8*.
COC(=O)C[C@@H]1C[C@@H]2c3cc(NC(=O)C4CCC4)ccc3O[C@@H]2[C@H](CO)O1 was read as Pf Dd2 inh -11.1, T cruzi growth 17.8 and C diff growth -2.4.
Screening COc1ccc(CN(C)C[C@H]2Oc3ccc(NS(=O)(=O)c4ccc(OC)cc4)cc3CC(=O)N([C@@H](C)CO)C[C@@H]2C)cc1 returned Pf Dd2 inh -23.1, T cruzi growth 65.2 and C diff growth -2.0.
For C[C@@H]1CN([C@@H](C)CO)C(=O)Cc2cc(NC(=O)Nc3ccc4c(c3)OCO4)ccc2O[C@H]1CN(C)Cc1ccc(Oc2ccccc2)cc1 the results were Pf Dd2 inh -80.7*, T cruzi growth 93.9 and C diff growth 11.0.
Screening C[C@@H]1CN([C@@H](C)CO)C(=O)c2cc(NC(=O)c3ccccc3)ccc2O[C@@H](C)CCCCO[C@@H]1CN(C)S(=O)(=O)c1ccc(Cl)cc1 returned Pf Dd2 inh -86.4*, T cruzi growth 82.3 and C diff growth 13.8.
C[C@@H]1CCCCO[C@H](CN(C)C(=O)Cc2ccccc2)[C@H](C)CN([C@@H](C)CO)C(=O)c2cc(NC(=O)CCC(F)(F)F)ccc2O1 was read as Pf Dd2 inh -20.9, T cruzi growth 71.7 and C diff growth 3.0.
Screening N#Cc1ccc(-c2ccc(C3[C@@H]4CN(C(=O)C5CCCC5)C[C@H]3N4)cc2)cc1 (stereo not given in full) returned Pf Dd2 inh -80.8* and C diff growth 2.5.
CO[C@H]1CN(C)C(=O)c2cc(NC(=O)c3ccc(F)cc3)ccc2OC[C@H](C)N(C(C)=O)C[C@@H]1C was read as Pf Dd2 inh 6.2, T cruzi growth -13.5 and C diff growth -0.3.
C[C@@H]1CCCCO[C@H](CN(C)C(=O)Nc2ccc3c(c2)OCO3)[C@H](C)CN([C@H](C)CO)C(=O)c2cc(NC(=O)Cc3ccccc3)ccc2O1 was read as Pf Dd2 inh -82.2*, T cruzi growth 73.8 and C diff growth 0.8.
COc1ccc(CN(C)C[C@H]2Oc3c(NS(C)(=O)=O)cccc3C(=O)N([C@@H](C)CO)C[C@H]2C)cc1 was read as Pf Dd2 inh 12.5, T cruzi growth -0.5 and C diff growth -4.7.
For COc1ccc(CN(C)C[C@H]2OCCCC[C@@H](C)Oc3ccc(NS(=O)(=O)c4ccc(OC)cc4)cc3C(=O)N([C@H](C)CO)C[C@H]2C)cc1 the results were Pf Dd2 inh -87.0* and C diff growth -6.2.
`C[C@@H]1CN([C@H](C)CO)C(=O)c2c(c3ccccc3n2C)-c2ccccc2CO[C@H]1CN(C)Cc1ccc(Oc2ccccc2)cc1` gave Pf Dd2 inh -86.9* and C diff growth 20.6.
For N#C[C@H]1[C@@H](c2ccccc2-c2ccccc2)[C@@H](CO)N1C(=O)NC1CCCC1 the results were Pf Dd2 inh 12.6 and C diff growth -12.6.
For C[C@@H]1CN([C@H](C)CO)C(=O)c2cc(NS(C)(=O)=O)ccc2O[C@@H](C)CCCCO[C@@H]1CN(C)Cc1ccc(Cl)c(Cl)c1 the results were Pf Dd2 inh -88.0*, T cruzi growth 86.9 and C diff growth -0.8.
C[C@H](CO)N1C[C@H](C)[C@@H](CN(C)C(=O)CCN(C)C)OCc2ccccc2-c2c(n(C)c3ccccc23)C1=O was read as Pf Dd2 inh -85.0*, T cruzi growth 71.5 and C diff growth 4.6.
`C[C@@H]1CN([C@H](C)CO)C(=O)c2cc(NC(=O)Nc3ccccc3)ccc2O[C@@H](C)CCCCO[C@@H]1CN(C)C(=O)Cc1ccccc1` gave Pf Dd2 inh -74.6 and T cruzi growth -6.4.
For COc1ccc2c3c(n(C)c2c1)[C@H](CO)NCC31CN(CC2CC2)C1 the results were Pf Dd2 inh 8.6 and C diff growth 3.8.
`COc1cccc(NC(=O)N2CC(=O)N3[C@H](CO)[C@@H](c4ccc(C#CCC5CCCC5)cc4)[C@H]3C2)c1` gave Pf Dd2 inh -90.9* and C diff growth 61.9.
Cc1ccc(-c2ccc3c(c2)O[C@H](CN(C)C(=O)C2CCC2)[C@@H](C)CN([C@@H](C)CO)S3(=O)=O)cc1 was read as Pf Dd2 inh -48.2, T cruzi growth 66.9 and C diff growth -6.9.
For CCCNC(=O)C[C@H]1CC[C@@H]2[C@@H](COc3ccc(NC(=O)c4ccccc4)cc3C(=O)N2C)O1 the results were Pf Dd2 inh -12.0, T cruzi growth -4.6 and C diff growth 8.9.
